Reference: PubChem BioAssay AID2284333 (EPA ToxCast)
Records with an inconclusive call do not appear. The source made the active and inactive calls. The calls were made as follows: active = hit-call score of the fitted dose curve at least 0.9, where 1 is the maximum; inconclusive = response in the unintended direction; inactive = score below 0.9.

The molecules below were run against rainbow trout Glucocorticoid Receptor (GR), nr3c1 (gene 100136786) (UniProt P49843) (assay: ATG_rtGR_EcoTox2: Attagene TRANS-FACTORIAL EcoTox-2 HepG2 Assay for rainbow trout Glucocorticoid Receptor (GR)).
Chain of rainbow trout Glucocorticoid Receptor (GR), nr3c1 (gene 100136786) (P49843 whole entry, looked up): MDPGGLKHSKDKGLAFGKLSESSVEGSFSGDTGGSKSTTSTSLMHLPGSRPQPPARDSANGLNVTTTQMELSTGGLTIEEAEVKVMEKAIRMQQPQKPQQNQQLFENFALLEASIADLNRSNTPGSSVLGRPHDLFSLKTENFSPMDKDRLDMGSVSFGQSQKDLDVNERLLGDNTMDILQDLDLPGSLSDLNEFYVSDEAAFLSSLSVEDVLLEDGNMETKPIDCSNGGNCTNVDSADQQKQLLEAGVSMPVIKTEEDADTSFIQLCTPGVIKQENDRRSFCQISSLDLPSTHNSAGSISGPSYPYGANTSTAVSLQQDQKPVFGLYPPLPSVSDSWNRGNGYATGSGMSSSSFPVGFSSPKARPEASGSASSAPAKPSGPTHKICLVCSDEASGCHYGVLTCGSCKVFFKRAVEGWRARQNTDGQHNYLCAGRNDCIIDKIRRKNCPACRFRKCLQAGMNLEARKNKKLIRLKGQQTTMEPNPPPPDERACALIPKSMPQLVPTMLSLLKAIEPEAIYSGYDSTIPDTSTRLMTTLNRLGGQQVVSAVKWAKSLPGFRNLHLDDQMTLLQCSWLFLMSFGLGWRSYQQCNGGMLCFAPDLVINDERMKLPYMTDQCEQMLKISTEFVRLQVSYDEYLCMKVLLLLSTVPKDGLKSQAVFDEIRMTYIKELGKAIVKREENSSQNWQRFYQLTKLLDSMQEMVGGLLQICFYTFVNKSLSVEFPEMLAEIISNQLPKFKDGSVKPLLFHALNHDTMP
Method: ATG_EcoTox2 is a cell-based, multiplexed assay created by modifying the existing Attagene TRANS-FACTORIAL system to include a panel of nuclear receptors from some or all the following species: human (Homo sapiens), african clawed frog (Xenopus laevis), rainbow trout (Oncorhynchus mykiss), japanese medaka (Oryzias latipes), and zebrafish (Danio rerio). The ECOTOX2-FACTORIAL format uses HepG2, a human liver cell line, with measurements taken at 24 hours after chemical dosing in a 24-well plate. ATG_rtGR_EcoTox2 is one of 29 assay components calculated in the ATG_EcoTox2 assay. It is designed to make measurements of mRNA induction, a form of inducible reporter, as detected with fluorescence intensity signals by Reverse transcription polymerase chain reaction (RT-PCR) and Capillary electrophoresis technology.The assay endpoint ATG_rtGR_EcoTox2 was analyzed in the positive analysis fitting direction relative to DMSO as the negative control and baseline of activity. Using a type of inducible reporter, measures of mRNA for gain-of-signal activity can be used to understand the reporter gene at the transcription factor-level as they relate to the gene for glucocorticoid receptor. Furthermore, this assay endpoint can be referred to as a primary readout, because this assay has produced multiple assay endpoints where this one serves a reporter gene function. To generalize the intended target to other relatable targets, this assay endpoint is annotated to the nuclear receptor intended target family, where the subfamily is steroidal.
Human liver HepG2 cells are transiently transfected with multiple reporter transcription units (MRTUs) in 6-well plates using FuGene 6 reagent (Roche; 3 ml FuGene/1 mg DNA). The MRTU constructs are regulated by a cis-regulating element (promoter). Each RTU expresses a GAL4-UAS that regulates the transcription of a nearby target reporter gene sequence. A major difference between the CIS and TRANS system is that in CIS activities of endogenous TFs are measured, whereas the TRANS assay evaluates changes in activities of exogenous, chimeric NR-Gal4 proteins. […] At the end of 24 hour incubation, total RNA was isolated using TriZol reagent (Invitrogen). The isolated RNA is then reverse-transcribed using oligo(dT) primer and Mo-MLV reverse transcriptase (Invitrogen) with DNAse I (Ambion) treatment for 30 min. The one-tenth of the produced cDNA was amplified by PCR using Taq DNA polymerase (Invitrogen) and two reporter sequence-specific primers. […] The fragments were purified using Qiaquick PCR columns (Qiagen), analyzed on an ABI 3130xL genetic analyzer (Applied Biosystems) with peak positions identified by using a set of X-rhodamine (ROX)-labeled MapMarker1000 molecular weight standards (BioVentures). […]

SMILES	outcome
[Cl][Sn]([c]1ccccc1)([c]1ccccc1)[c]1ccccc1	inactive
O=S(=O)(O)C(F)(F)C(F)(F)C(F)(F)C(F)(F)C(F)(F)C(F)(F)F	inactive
CCCCOCN(C(=O)CCl)c1c(CC)cccc1CC	inactive
O=C(O)C(F)(F)C(F)(F)C(F)(F)C(F)(F)C(F)(F)C(F)(F)C(F)(F)F	inactive
